Source: PubChem BioAssay (National Center for Advancing Translational Sciences (NCATS))
MmCpn inh – inhibitors of Methanococcus maripaludis chaperonin TRiC (MmCpn); purified Mm-Cpn ATPase, ADP Transcreener TR-FRET; Potency, µM (series often up to 76.9 µM), inactives show top-dose activity, negative = inhibition, usual class: inhibitors; actives 0.031% (n = 330,000); AID 504842; note: potency is the fitted concentration of half-maximal effect; nearly all actives have a fitted effect of over 80% in size
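Purified archaeal chaperonin (25 nM final) was preincubated with compound for 10 min at 37°C, then ATP (10 uM final) was added for 30 min at 37°C in Tris pH 7.4/KCl/MgCl2/DTT buffer. ADP was quantified by HTRF Transcreener TR-FRET.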
PLK1 PBD block – PLK1 (human) polo-box domain binding inhibition; P53350; Plk1 PBD binding of FITC phosphopeptide, fluorescence polarization; Potency, µM, without a hit: max response, negative = inhibition, hits mostly inhibitors; actives 2.8% (n = 360,000); AID 720504; note: potency is the fitted concentration of half-maximal effect; series mostly up to about 57 µM; nearly all actives have a fitted effect of over 65% in size
Target sequence (P53350 whole entry, looked up, the tested form may be a part): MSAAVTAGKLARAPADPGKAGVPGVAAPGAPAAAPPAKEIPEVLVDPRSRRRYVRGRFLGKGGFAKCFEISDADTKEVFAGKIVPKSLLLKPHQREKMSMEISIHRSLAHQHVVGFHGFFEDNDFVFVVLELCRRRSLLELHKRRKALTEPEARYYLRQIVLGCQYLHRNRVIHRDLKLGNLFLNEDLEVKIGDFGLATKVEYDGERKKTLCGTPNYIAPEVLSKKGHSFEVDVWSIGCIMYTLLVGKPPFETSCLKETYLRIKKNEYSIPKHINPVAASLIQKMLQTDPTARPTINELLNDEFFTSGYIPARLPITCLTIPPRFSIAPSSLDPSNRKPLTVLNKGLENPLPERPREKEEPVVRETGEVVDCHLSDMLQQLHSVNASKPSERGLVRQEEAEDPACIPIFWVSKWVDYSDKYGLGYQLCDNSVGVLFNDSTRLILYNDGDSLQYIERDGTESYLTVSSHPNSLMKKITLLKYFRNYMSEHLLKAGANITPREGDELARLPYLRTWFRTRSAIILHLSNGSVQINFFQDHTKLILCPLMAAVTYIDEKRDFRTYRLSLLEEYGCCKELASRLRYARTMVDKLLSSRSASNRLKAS
Sfp PPTase inh – blocks B. subtilis Sfp PPTase activity; Q9F4F7; Biochemical Sfp PPTase activity, qHTS; Potency, µM, inactives show largest response in the series, negative = inhibition, actives largely listed as inhibitors; actives 3.5% (n = 310,000); AID 1490;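 note: the enzyme is Sfp with the accession as filed and its product quenches rhodamine fluorescence; potency is the fitted concentration of half-maximal effect; 0% = enzyme reaction without inhibitor and -100% = no enzyme wells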
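With Hepes-Na pH 7.6 buffer containing 10 mM MgCl2, Sfp (15 nM) modified BHQ-2-YbbR (12.5 uM) using rhodamine-CoA (5 uM). Two reads 30 minutes apart at 525/598 nm yielded each well's rate.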
CCT chaperon mod – modulators of cytosolic chaperonin (CCT/TRiC) activity; actives 0.3% (n = 360,000); AID 651819; activity change, % (no concentration beside the values), hits read low; purified chaperonin ATPase assay, HTRF ADP detection, 30 min; in the data active = activity change below about -30%
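First, chaperonin was dispensed at 40 nM or 20 nM final depending on batch activity. Next, compounds were pinned at 76 uM and ATP added at 10 uM. After 30 min at 37 °C, ADP detection reagents ran 30 min at ambient temperature.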
G9a inh – G9a (human) methyltransferase inhibition; Q96KQ7; G9a H3K9 monomethylation, AlphaScreen, 2 h; Potency, µM (titrated, usually from 102 µM), for the others: at the highest dose activity, negative = inhibition, hits mostly inhibitors; actives 8.8% (n = 350,000); note: potency is the fitted concentration of half-maximal effect; nearly all actives have a fitted effect of over 75% in size
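AlphaScreen detection with an anti-monomethyl H3K9 antibody quantified product after a 2 h room-temperature reaction containing 500 nM biotinylated H3K9 peptide, 20 µM SAM and 20 nM enzyme, which had been preincubated 15 min with compound.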
VDR inh – vitamin D3 receptor (human) inhibition | P11473 | VDR-SRC2-3 peptide fluorescence polarization, 2 h | Potency, µM, for the others: max response, negative = inhibition, hits mostly inhibitors | actives 0.93% (n = 400,000); note: potency is the fitted concentration of half-maximal effect
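Inhibition of the VDR/SRC2-3 peptide interaction is quantified by fluorescence polarization. Compounds (23 nl, pintool) incubate with the reagents for 2 hours at ambient room temperature.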
Numbers without * were called inactive; ? = inconclusive; / = not tested or not shown; [ ] = remark or other dose. This is a sample that favours compounds with a hit; in the whole collection about 10% have one here. Unless noted, calls come from the whole dose curve; as a rule, active = well fitted curve in the direction sought with a large enough effect; inconclusive = small, poorly fitted or top-dose-only effect, or another doubt; inactive = no such curve, though single readings can be large; an effect the other way counts as inactive or inconclusive. Unless noted, % is set by controls: 0 for no effect and ±100 for the full control effect.

SMILES | MmCpn inh | PLK1 PBD block | Sfp PPTase inh | CCT chaperon mod | G9a inh | VDR inh
Cc1ccc(C)n1-n1c(C)nc2sc(-c3ccccc3)cc2c1=O | 0% | -3% | -2% | -2 | 14µM* | 7%
COc1ccc(/C=C/C2=C[C@]3(C)C[C@]2(C)[C@H](c2ccc(OC)cc2)CC3=O)cc1 | / | / | -24% | / | / | -5%
O=C(Cc1ccsc1)Nc1ccccc1F | -3% | 27µM* | 15% | 1 | 9% | ?
COc1cccc(NC(=O)c2csc3c2CCCCC3)c1 | / | / | / | / | 10%[59 µM] | 0%
COc1ccc2c(c1)c1c(c(=O)n(-c3cccc(C)c3)c(=O)n1CC(=O)NCCC1=CCCCC1)n2C | / | / | / | / | 9%[59 µM] | -10%
COc1cc(OC)c(NC(=O)c2cc3c(=O)oc4ccc(C)cc4c3s2)cc1Cl | / | / | / | / | 6%[59 µM] | -11%
COCCNc1nc(-c2ccc(N(C)C)cc2)nc2ccccc12 | / | / | ? | / | / | 79µM*
COC(=O)CSc1nc(-c2cccs2)ccc1C#N | -17% | ? | 40µM* | -1 | 32µM* | -13%
CCOc1ccccc1Nc1nc(-c2ccc(C)cc2)c(CC(=O)O)s1 | / | / | / | / | 7.9µM* | 1%
Nc1cccc2c1C(=O)N(C(=O)c1ccc(Cl)c(S(=O)(=O)N3CCCCCC3)c1)C2=O | -17% | ? | 6% | -3 | ? | ?
CC(C)(C)OC(=O)N1CCC(c2cc(=O)n3[nH]cc(C(=O)Nc4ccc(F)c(Cl)c4)c3n2)CC1 | 2% | 24µM* | 8% | -2 | -42% | -6%
CCCCC/C=C\C/C=C\C/C=C\CCCCCCC(=O)O[C@H](COCCCCCCCCCCCCCCCC)COP(=O)([O-])OCC[N+](C)(C)C | / | / | -5% | / | / | -16%
CC1Cc2cc(/C(O)=C3/C(=O)C(=O)N(CCCn4ccnc4)C3c3cccnc3)ccc2O1 (configuration not stated) | 0% | -4% | -1% | 3 | 50µM* | 3%
CCc1nnc(NS(=O)(=O)c2ccc(NC(=S)NC(=O)c3ccccc3)cc2)s1 | 0% | -25% | 5% | 2 | ? | -12%
O=C(NNc1ccc(-c2csnn2)cc1)c1ccccc1C(F)(F)F | 1% | -23% | -5% | -3 | 28µM* | -1%
CC(C)(C)OC(=O)N/N=C/c1cccc([N+](=O)[O-])c1 | -3% | -15% | -4% | -2 | 50µM* | -26%
Cc1ccc(C[C@H](C(=O)O)N2C(=O)c3ccc(C(=O)O)cc3C2=O)cc1 | 2% | / | 0% | / | 4%[12.7 µM] | /
Cc1ccccc1Nc1nc(N)c(C(=O)c2ccccc2Cl)s1 | / | / | / | / | -49%[59 µM] | -2%
Cc1ccc(NC(=O)NCCc2c(C)nn(C)c2C)cc1Cl | / | / | / | / | 10%[59 µM] | 6%
COc1ccccc1Nc1nnc(SCc2cc(=O)n3cc(C)ccc3n2)s1 | 0% | -9% | 10% | 3 | 13µM* | 6%
CCCCCCCOC(=O)C[N+](C)(C)CCOC1CC2CCC1(C)C2(C)C (configuration not stated) | -1% | -10% | 50µM* | 1 | 10%[59 µM] | -28%
Cc1ccc(-c2nn(C)c(=O)c3ccccc23)cc1S(=O)(=O)NCCCN(C)C | / | / | / | / | 6%[59 µM] | -14%
Cc1cccnc1Nc1nc(-c2ccc(O)cc2O)cs1 | -5% | 19µM* | 45µM* | 0 | 6.3µM* | -9%
CCCC12CN3CC(CCC)(CN(C1)C3c1c(C)[nH]c(=O)[nH]c1=O)C2=O (configuration not stated) | / | / | / | / | -29%[59 µM] | 8%
O=C(CSc1ccc(Cl)cc1)NC(=O)c1ccccc1 | 0% | 12µM* | / | 4 | 4%[12.7 µM] | -21%
SMILES | MmCpn inh | PLK1 PBD block | Sfp PPTase inh | CCT chaperon mod | G9a inh | VDR inh
C=CCn1c(CNS(=O)(=O)c2ccc(Br)cc2)n[nH]c1=S | 0% | -3% | 5% | -1 | 32µM* | 1%
O=c1[nH]cnc(O)c1C1C=CC=CC=C1 | / | -8% | / | -4 | / | 40µM*
COc1ccc(C)cc1NC(=O)c1c2c(nc3ccccc13)C(=O)N(C1CCCCC1)C2 | / | / | / | / | -2%[59 µM] | 1%
COc1ccc(NC(=O)COc2ccc3c(C)cc(=O)oc3c2)cc1S(=O)(=O)N1CCCCC1 | 1% | -3% | / | 1 | 11µM* | 33%
Cc1sc2ccccc2[n+]1CCC(C)S(=O)(=O)[O-] (configuration not stated) | 1% | ? | 45µM* | -9 | 3%[59 µM] | ?
Cc1ccc2nc(/N=C(\N)NC(=O)NC3CCCCC3)nc(C)c2c1 | 0% | 11% | 45µM* | 0 | 1% | 15%
O=C(OCCN1CCCCC1)c1ccc(Cl)cc1 | -26% | -3% | 89µM* | -6 | -3%[12.7 µM] | -13%
O=C1C2=C(C(c3ccccc3)=NCCN2)C(c2cccc([N+](=O)[O-])c2)N1c1ccccc1 (configuration not stated) | -1% | ? | 1% | -1 | 5% | -5%
Cc1cc(Cl)cc2sc(=S)[nH]c12 | / | 13µM* | / | 0 | / | ?
CCOc1ccccc1N(CC(=O)N1CCc2ccccc2C1)S(=O)(=O)c1ccccc1 | / | / | / | / | -11%[59 µM] | -6%
CCN(CC)CCN(C)Cc1ccc(Br)cc1 | 0% | 2% | -4% | 4 | 2.5µM* | 2%
COc1cc2c(cc1OC)C(Cc1ccc(O)cc1)NCC2 (configuration not stated) | -1% | 0% | 9% | 0 | -22% | -14%
Cc1ccn2c(NC(=O)c3ccccc3)c(-c3ccccc3)nc2c1 | -3% | 8% | 7% | 1 | 26%[59 µM] | -7%
COc1ccc2c(c1)CC(C(=O)Nc1cc(Cl)ccc1C)CO2 (configuration not stated) | / | / | / | / | 3%[59 µM] | 0%
Cc1ccc([C@@H]2[C@@H]3C(=O)N(C)C(=O)[C@@H]3[C@]3(C)C(=O)N(Cc4ccc(-c5ccccc5)cc4)CC(=O)N23)o1 | 0% | -16% | 50µM* | -1 | ? | 1%
O=C(O)c1cccc(CN2C(=O)SC(Nc3cccc4ccccc34)C2=O)c1 (configuration not stated) | -4% | ? | ? | -10 | 50µM* | -16%
O=C(NC1c2ccccc2-c2ccccc21)c1ccco1 | 1% | 21µM* | -9% | 0 | 9% | -11%
Cc1ccc(-n2nc(C)c3c(C)cc(=O)n(CC(=O)NC(C)c4ccccc4)c32)cc1 (configuration not stated) | / | / | / | / | 2%[59 µM] | -3%
CC[C@H](C)[C@@H]1NC(=O)c2cc([N+](=O)[O-])cc(F)c2OCC[C@@H](C(N)=O)NC(=O)[C@H](CCCCN)NC1=O | 0% | 0% | 8% | -1 | ? | -20%
COc1ccc(-c2noc(-c3nnn(-c4cc(C)ccc4C)c3N)n2)cc1 | / | / | / | / | 5%[59 µM] | 7%
COc1cccc(-n2c(SCC(=O)N3CCc4ccccc43)nc3c([nH]c4ccccc43)c2=O)c1 | / | / | / | / | 4%[59 µM] | 7%
O=C(CSC1=Nc2ccccc2C2=NC(CCC(=O)NC3CCCCC3)C(=O)N12)Nc1cccc(Cl)c1 (configuration not stated) | / | / | / | / | 36%[59 µM] | 0%
CC(=Nc1ccc(Br)cc1)c1sc2ccccc2c1O | -1% | ? | 32µM* | 2 | 89% | -2%
